# In PubChem BioAssay (NCI):
# The panel holds about 83,000 compounds, 20% with a hit somewhere; the sample as a whole holds those more often.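 Percent growth is the endpoint: 0 to 100 indicates growth inhibition (40 means 60% inhibition), 0 means no net growth, and negative values indicate cell death.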 A number with no mark means an inactive call. Calls of active or inactive are those of the source. The calls were made as follows: active = growth percent below 10; inactive = the rest.
# Experiments:
# Assay in all cases: NCI-60 one-dose screen, 48 h (100 = growth as untreated, 0 = no growth, -100 = all killed)
# Settings in all cases: 10 µM
# HCT-15 colon = system: HCT-15 colon
# HT29 colon = system: HT29 colon
# SNB-75 CNS = system: SNB-75 CNS
# SNB-19 CNS = system: SNB-19 CNS
# U251 CNS = system: U251 CNS
# PC-3 prostate = system: PC-3 prostate
# SK-MEL-5 melanoma = system: SK-MEL-5 melanoma
# UACC-62 melanoma = system: UACC-62 melanoma
# LOX IMVI melanoma = system: LOX IMVI melanoma
# SK-MEL-28 melanoma = system: SK-MEL-28 melanoma
# SK-MEL-2 melanoma = system: SK-MEL-2 melanoma
# EKVX NSCLC = system: EKVX NSCLC
# SN12C renal = system: SN12C renal
# UO-31 renal = system: UO-31 renal
# TK-10 renal = system: TK-10 renal
# ACHN renal = system: ACHN renal
# CAKI-1 renal = system: CAKI-1 renal
# A498 renal = system: A498 renal
# CCRF-CEM leukemia = system: CCRF-CEM leukemia
# MOLT-4 leukemia = system: MOLT-4 leukemia
Compound,growth (HCT-15 colon),growth (HT29 colon),growth (SNB-75 CNS),growth (SNB-19 CNS),growth (U251 CNS),growth (PC-3 prostate),growth (SK-MEL-5 melanoma),growth (UACC-62 melanoma),growth (LOX IMVI melanoma),growth (SK-MEL-28 melanoma),growth (SK-MEL-2 melanoma),growth (EKVX NSCLC),growth (SN12C renal),growth (UO-31 renal),growth (TK-10 renal),growth (ACHN renal),growth (CAKI-1 renal),growth (A498 renal),growth (CCRF-CEM leukemia),growth (MOLT-4 leukemia)
CC(C1=C(CN(C(=O)Cc2cn(-c3ccccc3)nc2-c2ccc(Cl)cc2)C(C)C)Cc2ccccc21)c1ccccn1 (stereo unspecified),54.2%,32.9%,80.7%,76.9%,67.6%,41.7%,46.1%,63.6%,69.2%,91.9%,53%,41%,77%,27.4%,70.3%,60.4%,40.9%,50.6%,53.3%,29.3%
COC(=O)c1cc2oc(/C=C3/SC(=S)N(N)C3=O)cc2n1Cc1ccccc1,47%,63%,29.3%,84.5%,45.3%,-3.5% (active),45.4%,50.6%,34.6%,-71.4% (active),-14% (active),55.8%,63.5%,-22.1% (active),-4.58% (active),48.5%,60.2%,-76.4% (active),6.84% (active),4.64% (active)
CC(=O)N[C@H](C(=O)N[C@@H](CCCNC(=N)N)C(=O)N[C@@H](CCCCN)C(=O)N[C@@H](CCCNC(=N)N)C(=O)NC(C(=O)N[C@@H](CC(C)C)C(=O)N[C@@H](CCCNC(=N)N)C(=O)N[C@@]1(C)CCC/C=C\CCC[C@@](C)(C(=O)N[C@@H](CCCNC(=N)N)C(=O)N[C@@H](CCC(=O)O)C(=O)N[C@@H](CC(C)C)C(=O)N[C@H](C(=O)N[C@@H](CCC(=O)O)C(N)=O)C(C)C)NC(=O)[C@H](CCC(N)=O)NC(=O)[C@H](CC(C)C)NC(=O)[C@H](CC(C)C)NC1=O)[C@@H](C)O)C(C)C (stereo partly specified),16.2%,26.9%,-16.4% (active),31.7%,-35.7% (active),-75.5% (active),-83.9% (active),-68.1% (active),33.2%,-37.7% (active),-6.77% (active),0.7% (active),-52% (active),78.5%,-37.3% (active),41.2%,32.3%,26.9%,,
COc1cc2nc(SCC(=O)Nc3cc(OC)c(OC)c(OC)c3)n(Cc3ccccc3)c(=O)c2cc1OC,90.2%,61.9%,-1.98% (active),63.7%,6.92% (active),35.8%,67.2%,76.3%,68.7%,60.5%,45.4%,75.5%,69.1%,48.9%,-12.5% (active),66.1%,84.8%,-8.93% (active),,
CN1CCN(CCCn2c(=O)c3sc4ncccc4c3n3nnc(-c4ccccc4)c23)CC1,7.72% (active),-54.1% (active),-24.7% (active),23.3%,-81.8% (active),46.5%,-96.3% (active),-88% (active),-90.8% (active),-92.6% (active),-10.7% (active),2.42% (active),47.5%,-74.5% (active),-44.3% (active),-6.48% (active),-39.2% (active),64.6%,-14.7% (active),-20% (active)
COc1ccc2cc(-c3nc4ccccc4s3)c(Cl)nc2c1OC,97%,104%,82.1%,93.9%,107%,92.6%,92.9%,91.1%,90.6%,107%,95.8%,100%,99.9%,64%,118%,96.6%,94.5%,93.1%,104%,92.7%
CC1OC2CC(=O)OC2C2=C1C(=O)c1c(O)c3c(c(O)c1C2=O)C1CC(O)C3(O)C(C)O1 (stereo unspecified),-15.8% (active),-15.9% (active),-28.9% (active),4.68% (active),-23.4% (active),7.91% (active),-96.1% (active),-76.5% (active),-65.9% (active),-51.5% (active),-55.7% (active),13.1%,-33% (active),1.82% (active),-16.6% (active),-16.2% (active),8.24% (active),-18.1% (active),12%,-21.7% (active)
Oc1cccc(-c2nc3sccn3c2-c2ccncn2)c1,93.2%,54.8%,39.4%,111%,114%,84.6%,90.6%,14.5%,36.2%,33.9%,83.7%,92.8%,92.1%,76.8%,123%,97.8%,69.8%,119%,94.1%,101%
